Reference: PubChem BioAssay (EPA / NIEHS)
Inconclusive results are not listed. Activity calls are given as the source filed them. How the source made its calls, unless noted: active means hit-call score of the fitted dose curve at least 0.9, where 1 is the maximum; inactive means score below 0.9.

What was measured:
[1] = ATG_CRE_CIS: Attagene CIS-FACTORIAL HepG2 Assay for human cAMP Responsive Element (CRE) binding protein 3 (AID 2282926); details: HepG2 CRE cis-reporter, Attagene multiplexed mRNA; actives raise or lower the signal
How it was run: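 Capillary electrophoresis of 6-FAM-labelled, HpaI-digested PCR products quantified reporter transcripts. These came from HepG2 transiently transfected with cis-element reporters and exposed to test chemicals for 24 hours, with DMSO defining baseline activity.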

[2] = biological target: Hepatocyte nuclear factor 3-beta (Homo sapiens) (UniProt Q9Y261); assay: ATG_FoxA2_CIS: Attagene CIS-FACTORIAL HepG2 Assay for human Forkhead box A2 (FOXA2) (AID 2282942); details: HepG2 cis-reporter transcription factor activity, 24 h; actives raise or lower the signal
How it was run: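 Endogenous transcription factor activity was read in HepG2 cells carrying transiently transfected cis-promoter reporter units. After 24 h dosing, reporter mRNA was quantified by RT-PCR and capillary electrophoresis, and values fitted bidirectionally versus DMSO.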

[3] = biological target: Hypoxia-inducible factor 1-alpha (Homo sapiens) (UniProt Q16665); assay: ATG_HIF1a_CIS: Attagene CIS-FACTORIAL HepG2 Assay for human Hypoxia Inducible Factor 1 (HIF1A) (AID 2282951); details: HepG2 Attagene cis-factorial HIF1a reporter transcription; actives raise or lower the signal
How it was run: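 Measures endogenous transcription-factor activity through cis-regulated reporter mRNA in HepG2. Cells dosed 24 h; transcripts quantified by RT-PCR with 6-FAM-labelled products separated by capillary electrophoresis; DMSO serves as negative control.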

[4] = biological target: Hepatocyte nuclear factor 6 (Homo sapiens) (UniProt Q9UBC0); assay: ATG_HNF6_CIS: Attagene CIS-FACTORIAL HepG2 Assay for human Hepatocyte Nuclear Factor 6 (HNF6) (AID 2282952); details: HepG2 Attagene cis-factorial HNF6 reporter transcription; actives raise or lower the signal
How it was run: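 Activity values derive from bidirectional fitting against DMSO of reporter mRNA levels, measured by capillary electrophoresis of labelled RT-PCR products from HepG2 cells exposed 24 h.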

[5] = biological target: Heat shock factor protein 1 (Homo sapiens) (UniProt Q00613); assay: ATG_HSE_CIS: Attagene CIS-FACTORIAL HepG2 Assay for human Heat Shock Transcription Factor 1 (HSE) (AID 2282953); details: HepG2 HSE cis-reporter, Attagene RNA transcription; actives raise or lower the signal
How it was run: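 Read-out: fluorescence of reporter-specific RT-PCR fragments separated by capillary electrophoresis. HepG2 carrying transfected cis-element reporter units; 24 h dosing; activity fitted in both directions relative to DMSO baseline.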

[6] = ATG_RORE_CIS: Attagene CIS-FACTORIAL HepG2 Assay for human RAR-related Orphan Receptor Element (RORE) (AID 2282959); details: HepG2 Attagene cis-factorial RORE reporter, mRNA; actives raise or lower the signal
How it was run: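 Cells were HepG2 carrying transfected cis-regulated reporter constructs, dosed for 24 hours. Total RNA was reverse-transcribed and reporter cDNA amplified, fluorescently labeled and sized by capillary electrophoresis. Activity was fitted bidirectionally relative to DMSO.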

[7] = ATG_TAL_CIS: Attagene CIS-FACTORIAL HepG2 Assay for human TAL Basal Promoter (AID 2282966); details: HepG2 Attagene cis-factorial TAL promoter reporter; actives raise or lower the signal;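 further: background control endpoint measuring basal TAL promoter reporter mRNA not a specific factor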
How it was run: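 Transiently transfected HepG2 (cis-regulated reporter units), 24 h treatment, mRNA read by fluorescent CE after RT-PCR; bidirectional fit, DMSO baseline.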

[8] = ATG_TGFb_CIS: Attagene CIS-FACTORIAL HepG2 Assay for human Transforming Growth Factor (TGF) (AID 2282967); details: HepG2 Attagene CIS TGFb reporter, mRNA transcription; actives raise or lower the signal
How it was run: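 Readout: fluorescently labeled reporter cDNA fragments resolved by capillary electrophoresis after RT-PCR. Transfected HepG2 cells dosed for 24 h; endogenous TF activity at TGFB1-linked cis element; gain or loss fitted relative to DMSO.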

[9] = biological target: X-box-binding protein 1 (Homo sapiens) (UniProt P17861); assay: ATG_Xbp1_CIS: Attagene CIS-FACTORIAL HepG2 Assay for human X-box Binding Protein 1 (XBP1) (AID 2282972); details: HepG2 XBP1 cis-element reporter, Attagene multiplex; actives raise or lower the signal
How it was run: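 Human hepatoma HepG2, cis-element reporter system, 24 h treatment; mRNA quantified by RT-PCR/CE fluorescence; fit relative to DMSO.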

[10] = ATG_M_32_TRANS: Attagene TRANS-FACTORIAL HepG2 Assay for M32 Transcription Factor (Internal Marker) (AID 2282984; active means hit-call score of the fitted dose curve at least 0.9, where 1 is the maximum;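 further: transcript level of a background control reporter unit measured by RT-PCR and capillary electrophoresis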); details: HepG2 Attagene TRANS M32 internal marker reporter
How it was run: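 After 24 h dosing of transfected HepG2 cells, total RNA was reverse-transcribed, reporter sequences PCR-amplified, 6-FAM labelled by primer extension and HpaI-digested before capillary electrophoresis. Signal increase over DMSO was fitted.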

[11] = biological target: Transcriptional activator Myb (Homo sapiens) (UniProt P10242); assay: ATG_Myb_CIS: Attagene CIS-FACTORIAL HepG2 Assay for human Myeloblastosis (Myb) Proto-Oncogene Transcription Factor (AID 2282986); details: HepG2 Attagene CIS-FACTORIAL Myb reporter transcription; actives raise or lower the signal
How it was run: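 Steps: transfect HepG2 with cis-regulated reporter units; dose with chemical for 24 h; isolate RNA, reverse-transcribe, PCR-amplify and FAM-label reporter sequences; digest with HpaI; resolve by capillary electrophoresis. Activity fitted in both directions relative to DMSO.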

[12] = biological target: Nuclear respiratory factor 1 (Homo sapiens) (UniProt Q16656); assay: ATG_NRF1_CIS: Attagene CIS-FACTORIAL HepG2 Assay for human Nuclear Respiratory Factor 1 (NRF1) Orphan Gene (AID 2282987); details: HepG2 NRF1 cis-element reporter, Attagene multiplex; actives raise or lower the signal
How it was run: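 Fluorescence intensity of labelled reporter cDNA fragments, resolved by capillary electrophoresis, served as readout for NRF1 cis-element activity. Transiently transfected HepG2 cells were dosed for 24 hours; activity in either direction was fitted against DMSO negative control.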

[13] = ATG_NFI_CIS: Attagene CIS-FACTORIAL HepG2 Assay for human Nuclear Factor I (NFI) (AID 2282989); details: HepG2 cis-regulatory reporter, NFI response element transcription; actives raise or lower the signal
How it was run: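 Read-out: reporter mRNA via RT-PCR plus capillary electrophoresis with fluorescence detection. Transiently transfected HepG2 (endogenous TF activity on cis promoters), 24 h compound exposure; gain or loss of signal fitted against DMSO.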

[14] = biological target: Myc proto-oncogene protein (Homo sapiens) (UniProt P01106); assay: ATG_Myc_CIS: Attagene CIS-FACTORIAL HepG2 Assay for human Myelocytomatosis (Myc) Proto-Oncogene Transcription Factor (AID 2282990); details: HepG2, Attagene cis-reporter transcription factor activity; actives raise or lower the signal
How it was run: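 HepG2 cells transiently transfected with multiple cis-promoter-driven reporter transcription units, so endogenous TF activity is read. After 24 h compound exposure, reporter mRNA was quantified by RT-PCR, 6-FAM labelling, HpaI digestion and capillary electrophoresis; bidirectional fit versus DMSO.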

[15] = ATG_NF_kB_CIS: Attagene CIS-FACTORIAL HepG2 Assay for human Nuclear Factor Kappa B (NF-kB) (AID 2282991); details: HepG2 Attagene cis-factorial NF-kB reporter mRNA; actives raise or lower the signal
How it was run: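 Endogenous transcription factor activity in HepG2 was captured via cis-regulated reporter constructs; after 24 h dosing, reporter mRNA was reverse-transcribed, amplified, fluorescently labelled and sized by capillary electrophoresis, with activity fitted bidirectionally relative to DMSO.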

[16] = ATG_NRF2_ARE_CIS: Attagene CIS-FACTORIAL HepG2 Assay for human Nuclear Factor Erythroid 2 Related Factor 2 (NFR2) response to Antioxidant Response Elements (ARE) (AID 2282992); details: HepG2 Attagene ARE/NRF2 reporter, transcription factor activity; actives raise or lower the signal
How it was run: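 Fluorescence intensity of reporter-specific cDNA fragments, separated by capillary electrophoresis, reflects mRNA induction in transfected HepG2 cells at 24 h. Activity is fitted bidirectionally, DMSO serving as baseline.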

[17] = biological target: Cellular tumor antigen p53 (Homo sapiens) (UniProt P04637); assay: ATG_p53_CIS: Attagene CIS-FACTORIAL HepG2 Assay for human p53 Transcription Factor (AID 2282994); details: HepG2 p53 cis-element reporter, Attagene mRNA; actives raise or lower the signal
How it was run: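 Transiently transfected HepG2 (multiple cis reporter transcription units); exposure 24 h; reporter RNA via RT-PCR, 6-FAM extension, 2 h HpaI digest at 37 C, CE detection; DMSO baseline.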

[18] = ATG_XTT_Cytotoxicity: Cytotoxicity Assessment in the Attagene TRANS-FACTORIAL HepG2 Assay (AID 2283584; active means hit-call score of the fitted dose curve at least 0.9, where 1 is the maximum)
How it was run: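 HepG2 human liver cells, transiently transfected with multiple GAL4-UAS reporter units, were dosed and read at 24 h by XTT as cell number. Loss of signal was fitted relative to DMSO negative control baseline.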

[19] = ATG_M_32_CIS: Attagene CIS-FACTORIAL HepG2 Assay for M32 Transcription Factor (Internal Marker) (AID 2282949); details: HepG2 Attagene cis-factorial M32 reporter, mRNA; actives raise or lower the signal;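 further: background control marker of the multiplexed CIS panel rather than a real target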
How it was run: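 HepG2 transfectants (cis-regulated reporter transcription units) dosed 24 h. Reporter mRNA by RT-PCR plus CE, analysed as gain or loss relative to DMSO.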

[20] = biological target: Nuclear receptor subfamily 1 group I member 2 (Homo sapiens) (UniProt O75469); assay: ATG_PXR_TRANS: Attagene TRANS-FACTORIAL HepG2 Assay for human Pregnane X Receptor (PXR) (AID 2283008; active means hit-call score of the fitted dose curve at least 0.9, where 1 is the maximum)
How it was run: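 Transient HepG2 transfectants carrying multiplexed reporter transcription units; PXR activity read through a Gal4 chimera. 24 h exposure. RT-PCR/CE fluorescence; upward curve fit referenced to DMSO.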

Measured: AC50

Sequence of Cellular tumor antigen p53 (Homo sapiens) (P04637 whole entry, looked up): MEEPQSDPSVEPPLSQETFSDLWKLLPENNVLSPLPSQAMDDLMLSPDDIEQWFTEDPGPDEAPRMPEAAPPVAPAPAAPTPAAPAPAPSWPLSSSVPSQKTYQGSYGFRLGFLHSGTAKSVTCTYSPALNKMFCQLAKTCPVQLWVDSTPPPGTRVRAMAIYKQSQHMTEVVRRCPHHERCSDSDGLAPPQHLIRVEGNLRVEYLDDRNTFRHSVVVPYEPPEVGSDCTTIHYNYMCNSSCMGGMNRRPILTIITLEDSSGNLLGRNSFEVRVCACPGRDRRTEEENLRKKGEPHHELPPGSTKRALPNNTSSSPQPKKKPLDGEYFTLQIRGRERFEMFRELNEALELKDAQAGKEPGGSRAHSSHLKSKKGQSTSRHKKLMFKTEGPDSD
Sequence of X-box-binding protein 1 (Homo sapiens) (P17861 whole entry, looked up): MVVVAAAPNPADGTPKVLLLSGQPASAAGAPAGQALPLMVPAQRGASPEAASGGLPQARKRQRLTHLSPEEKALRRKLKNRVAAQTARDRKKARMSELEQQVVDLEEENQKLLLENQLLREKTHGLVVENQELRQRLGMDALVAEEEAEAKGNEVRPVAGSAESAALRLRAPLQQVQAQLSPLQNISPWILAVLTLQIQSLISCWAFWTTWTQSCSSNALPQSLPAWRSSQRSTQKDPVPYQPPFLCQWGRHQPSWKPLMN
Sequence of Nuclear receptor subfamily 1 group I member 2 (Homo sapiens) (O75469 whole entry, looked up, the tested form may be a part): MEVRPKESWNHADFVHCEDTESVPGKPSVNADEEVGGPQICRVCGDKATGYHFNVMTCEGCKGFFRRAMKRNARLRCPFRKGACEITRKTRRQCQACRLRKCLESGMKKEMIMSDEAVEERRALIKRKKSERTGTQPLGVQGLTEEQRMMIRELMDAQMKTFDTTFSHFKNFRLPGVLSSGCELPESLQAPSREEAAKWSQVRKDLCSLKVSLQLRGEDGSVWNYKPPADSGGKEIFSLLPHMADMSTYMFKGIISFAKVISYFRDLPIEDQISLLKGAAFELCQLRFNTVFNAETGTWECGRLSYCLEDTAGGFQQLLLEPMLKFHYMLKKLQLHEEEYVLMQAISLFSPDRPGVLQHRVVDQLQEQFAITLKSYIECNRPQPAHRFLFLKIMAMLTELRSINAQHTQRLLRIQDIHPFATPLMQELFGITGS
Sequence of Myc proto-oncogene protein (Homo sapiens) (P01106 whole entry, looked up): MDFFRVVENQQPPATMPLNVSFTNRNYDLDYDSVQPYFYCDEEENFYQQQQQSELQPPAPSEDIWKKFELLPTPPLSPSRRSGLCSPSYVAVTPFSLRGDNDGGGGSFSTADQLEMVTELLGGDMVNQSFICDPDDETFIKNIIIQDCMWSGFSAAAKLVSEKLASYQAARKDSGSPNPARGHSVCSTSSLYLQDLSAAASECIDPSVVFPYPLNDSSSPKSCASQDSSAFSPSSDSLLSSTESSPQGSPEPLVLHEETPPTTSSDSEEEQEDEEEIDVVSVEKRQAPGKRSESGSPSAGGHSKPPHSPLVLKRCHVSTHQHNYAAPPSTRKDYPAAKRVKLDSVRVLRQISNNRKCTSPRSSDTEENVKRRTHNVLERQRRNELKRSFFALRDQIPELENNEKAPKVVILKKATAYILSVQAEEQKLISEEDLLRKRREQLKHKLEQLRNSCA
Sequence of Hepatocyte nuclear factor 6 (Homo sapiens) (Q9UBC0 whole entry, looked up): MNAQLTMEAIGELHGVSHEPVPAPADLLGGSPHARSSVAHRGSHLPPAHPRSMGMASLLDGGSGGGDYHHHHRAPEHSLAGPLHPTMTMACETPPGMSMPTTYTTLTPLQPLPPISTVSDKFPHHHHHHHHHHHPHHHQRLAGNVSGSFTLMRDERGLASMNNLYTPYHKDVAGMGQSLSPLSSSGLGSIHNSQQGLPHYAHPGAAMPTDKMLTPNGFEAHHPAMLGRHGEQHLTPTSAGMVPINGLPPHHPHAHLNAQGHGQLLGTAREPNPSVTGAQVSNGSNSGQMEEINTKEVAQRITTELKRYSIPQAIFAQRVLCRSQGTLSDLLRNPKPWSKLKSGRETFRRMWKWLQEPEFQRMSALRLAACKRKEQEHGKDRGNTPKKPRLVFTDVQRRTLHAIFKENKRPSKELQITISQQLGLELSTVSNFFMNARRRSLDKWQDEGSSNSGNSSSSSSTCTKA
Sequence of Hypoxia-inducible factor 1-alpha (Homo sapiens) (Q16665 whole entry, looked up): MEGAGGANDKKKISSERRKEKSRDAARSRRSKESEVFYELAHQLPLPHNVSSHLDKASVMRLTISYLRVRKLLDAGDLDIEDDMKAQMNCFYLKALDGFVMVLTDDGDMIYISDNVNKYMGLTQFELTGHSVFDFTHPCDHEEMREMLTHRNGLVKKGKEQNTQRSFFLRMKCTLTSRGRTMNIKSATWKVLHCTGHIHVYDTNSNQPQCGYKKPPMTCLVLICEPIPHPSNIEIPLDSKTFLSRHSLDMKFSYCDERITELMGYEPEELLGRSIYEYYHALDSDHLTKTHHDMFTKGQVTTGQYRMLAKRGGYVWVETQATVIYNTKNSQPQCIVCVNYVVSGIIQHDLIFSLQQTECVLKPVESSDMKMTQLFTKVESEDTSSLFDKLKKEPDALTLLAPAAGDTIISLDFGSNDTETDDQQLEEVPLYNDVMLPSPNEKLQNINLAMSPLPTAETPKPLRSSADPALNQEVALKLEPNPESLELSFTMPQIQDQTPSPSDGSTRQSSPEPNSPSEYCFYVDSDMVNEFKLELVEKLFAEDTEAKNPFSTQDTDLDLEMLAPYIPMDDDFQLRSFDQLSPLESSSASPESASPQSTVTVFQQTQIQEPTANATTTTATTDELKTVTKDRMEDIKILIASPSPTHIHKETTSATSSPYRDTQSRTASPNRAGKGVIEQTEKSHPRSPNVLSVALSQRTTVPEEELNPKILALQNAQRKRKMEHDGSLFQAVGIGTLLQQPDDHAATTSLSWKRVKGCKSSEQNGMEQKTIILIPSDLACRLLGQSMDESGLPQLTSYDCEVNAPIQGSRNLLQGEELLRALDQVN
Sequence of Transcriptional activator Myb (Homo sapiens) (P10242 whole entry, looked up): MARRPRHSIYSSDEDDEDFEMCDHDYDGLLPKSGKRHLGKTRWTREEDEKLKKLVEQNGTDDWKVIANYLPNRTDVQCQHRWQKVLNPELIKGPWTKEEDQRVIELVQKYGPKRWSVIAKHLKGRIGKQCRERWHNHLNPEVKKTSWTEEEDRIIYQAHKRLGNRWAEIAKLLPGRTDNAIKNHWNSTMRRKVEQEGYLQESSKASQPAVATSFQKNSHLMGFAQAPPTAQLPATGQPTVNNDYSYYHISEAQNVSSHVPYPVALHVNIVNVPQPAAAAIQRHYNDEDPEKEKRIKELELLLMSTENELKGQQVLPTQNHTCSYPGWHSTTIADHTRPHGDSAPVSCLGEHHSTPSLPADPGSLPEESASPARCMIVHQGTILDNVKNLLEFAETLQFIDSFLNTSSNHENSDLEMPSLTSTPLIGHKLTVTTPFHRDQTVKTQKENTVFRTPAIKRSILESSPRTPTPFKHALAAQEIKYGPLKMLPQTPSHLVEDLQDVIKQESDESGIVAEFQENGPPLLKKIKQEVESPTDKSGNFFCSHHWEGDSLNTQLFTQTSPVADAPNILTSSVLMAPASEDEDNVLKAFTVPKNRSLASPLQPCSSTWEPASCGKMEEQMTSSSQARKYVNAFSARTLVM
Sequence of Nuclear respiratory factor 1 (Homo sapiens) (Q16656 whole entry, looked up, the tested form may be a part): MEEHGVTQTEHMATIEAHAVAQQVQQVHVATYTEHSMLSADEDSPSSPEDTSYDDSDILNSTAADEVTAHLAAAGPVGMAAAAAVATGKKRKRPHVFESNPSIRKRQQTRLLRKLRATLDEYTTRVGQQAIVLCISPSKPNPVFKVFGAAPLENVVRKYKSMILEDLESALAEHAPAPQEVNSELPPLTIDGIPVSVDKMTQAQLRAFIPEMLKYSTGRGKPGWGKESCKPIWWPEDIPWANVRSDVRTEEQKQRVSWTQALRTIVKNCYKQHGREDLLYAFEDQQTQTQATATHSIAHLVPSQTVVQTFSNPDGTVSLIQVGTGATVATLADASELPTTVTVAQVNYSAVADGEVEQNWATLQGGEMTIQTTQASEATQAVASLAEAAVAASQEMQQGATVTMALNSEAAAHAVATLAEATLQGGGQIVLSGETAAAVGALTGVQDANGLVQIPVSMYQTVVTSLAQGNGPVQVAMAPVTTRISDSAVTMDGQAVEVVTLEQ
Sequence of Heat shock factor protein 1 (Homo sapiens) (Q00613 whole entry, looked up, the tested form may be a part): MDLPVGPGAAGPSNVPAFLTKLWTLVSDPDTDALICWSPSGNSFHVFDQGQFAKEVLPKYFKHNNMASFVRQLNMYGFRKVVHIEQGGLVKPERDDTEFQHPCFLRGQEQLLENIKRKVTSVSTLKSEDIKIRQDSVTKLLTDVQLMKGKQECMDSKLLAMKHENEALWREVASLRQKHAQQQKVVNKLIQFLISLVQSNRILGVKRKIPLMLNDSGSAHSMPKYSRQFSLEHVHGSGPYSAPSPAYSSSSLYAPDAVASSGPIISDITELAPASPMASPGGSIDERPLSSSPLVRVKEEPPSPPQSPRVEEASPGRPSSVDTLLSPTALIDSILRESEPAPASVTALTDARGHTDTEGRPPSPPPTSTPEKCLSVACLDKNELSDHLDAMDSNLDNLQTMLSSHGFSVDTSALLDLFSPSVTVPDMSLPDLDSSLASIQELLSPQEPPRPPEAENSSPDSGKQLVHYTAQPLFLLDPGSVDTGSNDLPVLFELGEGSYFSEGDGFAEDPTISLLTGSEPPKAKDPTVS
Sequence of Hepatocyte nuclear factor 3-beta (Homo sapiens) (Q9Y261 whole entry, looked up): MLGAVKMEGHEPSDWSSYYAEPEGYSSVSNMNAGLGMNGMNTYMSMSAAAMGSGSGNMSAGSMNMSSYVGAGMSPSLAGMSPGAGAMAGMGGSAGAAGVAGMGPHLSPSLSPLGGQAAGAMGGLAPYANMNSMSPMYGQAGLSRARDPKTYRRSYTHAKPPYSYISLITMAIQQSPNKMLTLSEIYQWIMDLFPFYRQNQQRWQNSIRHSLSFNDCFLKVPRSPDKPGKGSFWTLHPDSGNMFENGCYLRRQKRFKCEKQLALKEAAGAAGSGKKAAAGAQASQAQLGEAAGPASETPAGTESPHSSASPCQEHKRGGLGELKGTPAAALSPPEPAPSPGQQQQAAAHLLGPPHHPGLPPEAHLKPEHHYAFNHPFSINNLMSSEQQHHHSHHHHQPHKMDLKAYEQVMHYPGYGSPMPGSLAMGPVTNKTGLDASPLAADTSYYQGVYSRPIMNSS

Oc1ccc(Cl)cc1
not listed: [19] | [20]
inactive: all other assays above

Nc1ccc(Cl)c(Cl)c1
not listed: [7] | [18]
inactive: all other assays above

CC(C)CCCCCCCOC(=O)c1ccccc1C(=O)OCCCCCCCC(C)C
not listed: [15]
inactive: all other assays above

CCCCCc1cc(O)cc(O)c1
active: [3] 100 µM | [6] 50.4 µM | [9] 51.7 µM | [16] 43.5 µM | [20] 11.1 µM
not listed: [2] | [7]
inactive: all other assays above

O=S(=O)(O)O
not listed: [2] | [6] | [10] | [15] | [17] | [19]
inactive: all other assays above

CCOC(=O)NC(=S)Nc1ccccc1NC(=S)NC(=O)OCC
active: [16] 5.19 µM | [20] 0.77 µM
inactive: all other assays above

CCCCOC(=O)CCC(=O)OCCCC
not listed: [15] | [20]
inactive: all other assays above

COc1cc(OC)nc(Oc2cccc(Oc3nc(OC)cc(OC)n3)c2C(=O)O)n1
not listed: [18]
inactive: all other assays above
